The values that follow come from PubChem BioAssay.

A short description of assay [1]: E. coli DRC41 culture turbidity changes, primary screen, E. coli filamentation inducer project, strain DRC41, OD650, 48 h (AID 1152).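 Also: E. coli MC1000 strain DRC41 lacking acrAB efflux pump and sulA.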 Particulars: E. coli DRC41 (acrAB sulA), higher = more signal, called active from +8 up or from −8 down.
Assay [2] is described as follows: small-molecule binders of probe aLefty1, primary screen, biochemical, small-molecule microarray, 635/667 nm fluorescence (AID 1153).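 Also: score merges spot fluorescence with signal-to-noise ratio from the scanned slide images.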 The settings on record: higher = more signal.
Assay [3] is described as follows: PSAC antagonists in infected red cells, primary screen, cell-based, P. falciparum Indochina, OD700, 1 h (AID 1154). Particulars: P. falciparum Indochina infected RBC osmotic lysis, higher = more signal, called active from +8 up or from −8 down.
A short description of assay [4]: PSAC antagonists in infected red cells, primary screen, cell-based, P. falciparum Indochina, OD700, 2 h (AID 1155).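 Also: lysis reports solute entry through the parasite surface anion channel PSAC; channel blockers reduce lysis of infected cells.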 Particulars: P. falciparum Indochina infected erythrocytes, osmotic lysis OD700; higher = more signal, called active from +8 up or from −8 down.
The nature of assay [5]: osmotic lysis modulators in infected erythrocytes, primary screen, PSAC antagonist project, cell-based, P. falciparum Indochina, OD700, 3 h (AID 1156). The settings on record: higher = more signal, called active from +8 up or from −8 down.
A short description of assay [6]: PSAC antagonists in infected red cells, primary screen, cell-based, P. falciparum Indochina, OD700, 18 h (AID 1157). The settings on record: P. falciparum Indochina infected erythrocytes, osmotic lysis OD700, 18 h; higher = more signal, called active from +8 up or from −8 down.
A short description of assay [7]: modulators of S6 phosphorylation in cells, primary screen, cell-based, A549, cytoblot, luminescence, serum-stimulated (AID 1158).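 Also: serum-stimulated A549 lung adenocarcinoma cells; signal is phosphorylated S6 detected by cytoblot immunostaining with HRP secondary.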 Particulars: A549 phospho-S6 cytoblot, 5 h, higher = more signal.
Assay [8] addresses NADPH oxidase 2 (Homo sapiens) (UniProt P04839). The assay is described as follows: NOX2-dependent H2O2 signal modulators, primary screen, NOX inhibitor project, cell-based, HEK293-NOX2, PMA-stimulated, Amplex Red fluorescence (AID 1159). Also: test concentration not given here. The settings on record: 45 min, higher = more signal, called active from +8 up or from −8 down.
For assay [9], the target named is NADPH oxidase 4 (Homo sapiens) (UniProt Q9NPH5). The experiment in a line: NOX4-dependent H2O2 signal modulators, primary screen, NOX inhibitor project, cell-based, HEK293-NOX4, tetracycline-induced, Amplex Red fluorescence (AID 1160). Particulars: 45 min, higher = more signal, called active from +8 up or from −8 down.
Assay [10] addresses NADPH oxidase 5 (Homo sapiens) (UniProt Q96PH1). The experiment in a line: NOX5-dependent H2O2 signal modulators, primary screen, NOX inhibitor project, cell-based, HEK293-NOX5, Amplex Red fluorescence (AID 1161). Particulars: HEK293-NOX5, ionomycin, 45 min, higher = more signal.

Activity calls are given as the source filed them.

NADPH oxidase 2 (Homo sapiens), sequence (P04839 whole entry, looked up): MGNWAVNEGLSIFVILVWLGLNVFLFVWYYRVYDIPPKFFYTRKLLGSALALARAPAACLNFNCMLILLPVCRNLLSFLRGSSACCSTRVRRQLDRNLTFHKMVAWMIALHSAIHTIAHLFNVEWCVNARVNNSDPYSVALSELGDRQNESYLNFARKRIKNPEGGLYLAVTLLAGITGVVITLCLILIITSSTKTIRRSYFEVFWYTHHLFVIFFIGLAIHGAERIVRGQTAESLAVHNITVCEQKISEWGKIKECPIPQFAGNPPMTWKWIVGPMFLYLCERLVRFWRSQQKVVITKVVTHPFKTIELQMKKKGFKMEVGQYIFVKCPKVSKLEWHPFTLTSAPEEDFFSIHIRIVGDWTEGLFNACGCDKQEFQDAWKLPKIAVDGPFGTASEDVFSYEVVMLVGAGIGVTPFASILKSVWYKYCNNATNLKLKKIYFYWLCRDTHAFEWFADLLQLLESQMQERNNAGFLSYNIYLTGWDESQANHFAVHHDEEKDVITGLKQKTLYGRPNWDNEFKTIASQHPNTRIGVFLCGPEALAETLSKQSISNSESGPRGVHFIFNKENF
NADPH oxidase 5 (Homo sapiens), sequence (Q96PH1 whole entry, looked up): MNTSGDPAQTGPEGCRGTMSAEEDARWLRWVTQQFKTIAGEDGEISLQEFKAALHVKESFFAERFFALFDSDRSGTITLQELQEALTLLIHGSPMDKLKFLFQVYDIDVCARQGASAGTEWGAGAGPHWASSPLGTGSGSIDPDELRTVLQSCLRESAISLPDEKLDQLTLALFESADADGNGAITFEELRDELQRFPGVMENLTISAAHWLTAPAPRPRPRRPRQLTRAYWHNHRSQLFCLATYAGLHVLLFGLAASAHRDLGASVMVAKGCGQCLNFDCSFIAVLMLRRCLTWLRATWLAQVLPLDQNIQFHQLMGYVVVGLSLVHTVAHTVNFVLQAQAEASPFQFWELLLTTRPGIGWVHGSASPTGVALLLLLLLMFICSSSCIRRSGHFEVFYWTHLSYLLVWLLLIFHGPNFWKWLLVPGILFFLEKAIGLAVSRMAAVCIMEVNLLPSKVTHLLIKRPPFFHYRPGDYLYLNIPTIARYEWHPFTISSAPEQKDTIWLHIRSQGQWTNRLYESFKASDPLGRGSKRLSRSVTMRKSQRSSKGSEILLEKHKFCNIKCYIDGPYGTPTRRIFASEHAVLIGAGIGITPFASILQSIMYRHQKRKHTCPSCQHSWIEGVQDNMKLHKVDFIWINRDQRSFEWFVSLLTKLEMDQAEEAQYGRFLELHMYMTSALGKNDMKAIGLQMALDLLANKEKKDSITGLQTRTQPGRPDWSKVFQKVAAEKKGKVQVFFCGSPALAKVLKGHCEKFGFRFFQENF
NADPH oxidase 4 (Homo sapiens), sequence (Q9NPH5 whole entry, looked up): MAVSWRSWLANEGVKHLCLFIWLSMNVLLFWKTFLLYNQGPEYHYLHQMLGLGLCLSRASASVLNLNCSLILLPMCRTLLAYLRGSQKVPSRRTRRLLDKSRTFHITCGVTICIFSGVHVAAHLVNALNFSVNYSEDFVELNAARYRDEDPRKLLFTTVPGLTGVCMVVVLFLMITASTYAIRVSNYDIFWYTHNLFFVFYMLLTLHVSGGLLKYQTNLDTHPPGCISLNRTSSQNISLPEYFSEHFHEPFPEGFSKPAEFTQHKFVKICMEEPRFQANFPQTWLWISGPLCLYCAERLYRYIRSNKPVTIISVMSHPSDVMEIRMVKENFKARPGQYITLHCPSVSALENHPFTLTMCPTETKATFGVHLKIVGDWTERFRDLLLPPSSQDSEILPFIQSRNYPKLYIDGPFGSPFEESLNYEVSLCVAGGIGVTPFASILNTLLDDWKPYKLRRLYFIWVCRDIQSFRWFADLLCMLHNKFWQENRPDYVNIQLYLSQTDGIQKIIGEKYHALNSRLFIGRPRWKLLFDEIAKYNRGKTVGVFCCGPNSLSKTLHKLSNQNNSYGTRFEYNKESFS

As for `C=CC[C@]1(C(=O)N2CCCCC2)N=C(c2ccc(OCCCO)cc2)O[C@H]1c1ccccc1N=[N+]=[N-]`, the z-score in assay [1] is 0.297 (inactive); in assay [3], 35.8 (active); in assay [4], 31.6 (active); in [5], 4.43 (inactive); in assay [6], 8.93 (active); in assay [7], 0.0944. The z-score was -1.88 (inactive) in [8], 0.898 (inactive) in assay [9] and -0.971 in [10]. Besides, the composite z-score in assay [2] came to 0.707.

As to `COc1cc(Cc2cc3c(c(CCc4ccccc4)n2)[Si](C(C)C)(C(C)C)OC3)cc(OC)c1OC`, the z-score in [1] was -0.655 (inactive); in assay [3] it was 2.06 (inactive); in assay [4] it was 0.481 (inactive); in assay [5], -0.411 (inactive); in assay [6], -0.232 (inactive); in assay [7], -0.475. Moreover, the z-score is -0.195 (inactive) in assay [8], -0.231 (inactive) in assay [9] and -2.59 in [10]. In [2], this compound displayed a composite z-score of -0.0501.

On to `Cc1ccc(N2C(=O)c3ccccc3[C@](C)(C(=O)O)[C@@H]2c2ccc(CO)cc2)nc1`, for which the z-score is 1.47 (inactive) in assay [1]; 0.703 (inactive) in [3]; -0.228 (inactive) in assay [4]; -0.0241 (inactive) in [5]; -0.211 (inactive) in [6]; 0.283 in assay [7]. Besides, the z-score is 0.775 (inactive) in [8], -0.975 (inactive) in assay [9] and -0.457 in assay [10]. The compound further had a composite z-score in assay [2] of -0.147.

As to `C/C(=N\O)C(=O)NCCCCCNC(=O)OCc1ccccc1`, the z-score in assay [1] is 1.93 (inactive); in assay [3] it was 15.4 (active); in [4], 2.09 (inactive); in assay [5], -0.222 (inactive); in [6] it was 0.501 (inactive); in [7] it was -0.246. Besides, the z-score is -0.459 (inactive) in [8], 0.0531 (inactive) in assay [9] and -0.588 in assay [10]. This compound also had a composite z-score in [2] of -0.194.

Turning to `N#Cc1ccc(NN2C(C(O)CCc3ccccc3)C=CC3C(=O)N(c4ccccc4)C(=O)C32)cc1` (stereo not given), the z-score in assay [1] was -0.487 (inactive); in assay [3], 11.9 (active); in assay [4], 1.44 (inactive); in [5], 0.712 (inactive); in [6], -0.864 (inactive); in assay [7], 0.843. The figures for the z-score in assay [8], in assay [9] and in assay [10] were -2.47 (inactive), -3.59 (inactive) and -1.41, respectively. Besides, in assay [2], the composite z-score was 0.272.

In the case of `C[C@@H]1NC(=O)CC=C[C@@H](C)[C@@H]2C=C[C@H](O)[C@@H](COC(=O)[C@H](C)NC(=O)CC=C[C@@H](C)[C@@H]3C=C[C@H](O)[C@@H](COC1=O)O3)O2`, the z-score was 0.327 (inactive) in assay [1]; 1.33 (inactive) in assay [3]; -0.302 (inactive) in assay [4]; 0.232 (inactive) in assay [5]; -1.39 (inactive) in assay [6]; 1.64 in assay [7]. For the same compound, the z-score is 1.28 (inactive) in assay [8], -0.991 (inactive) in assay [9] and -0.0558 in assay [10]. For the same compound, in [2], the composite z-score was -0.147.

Consider `CN1C2C=C(c3ccc(CO)cc3)C(C3C(=O)N(C(N)=O)C(=O)C32)C1c1cccs1` (stereo not given), for which the z-score was 1.37 (inactive) in assay [1]; 2.26 (inactive) in assay [3]; -1.44 (inactive) in [4]; -0.71 (inactive) in assay [5]; -1.37 (inactive) in assay [6]; -0.402 in assay [7]. The z-score in [8] was 1.57 (inactive); in [9], -0.124 (inactive); in [10] it was -0.0981. In addition, in [2], the composite z-score was -0.0893.

For `C=CC[C@@]1(C(=O)N2CCOCC2)N=C(c2ccc(OCCCO)cc2)O[C@@H]1c1ccccc1`, the z-score was 1.24 (inactive) in assay [1]; 20.8 (active) in [3]; 4.03 (inactive) in [4]; 2.25 (inactive) in [5]; 1.11 (inactive) in assay [6]; -0.115 in [7]. In addition, the z-score is -1.04 (inactive) in assay [8], 0.471 (inactive) in assay [9] and -1 in [10]. Besides, the composite z-score in assay [2] is -0.269.

Regarding `CO[C@H]1O[C@H](CO)[C@@H](OC(=O)Nc2ccccc2)[C@H](OC(=O)Nc2ccc3c(c2)OCO3)[C@@H]1OC(=O)Nc1ccc2c(c1)OCO2`, the z-score was 1.44 (inactive) in [1]; 9.35 (active) in [3]; -0.145 (inactive) in [4]; 1.78 (inactive) in assay [5]; -2 (inactive) in assay [6]; 1.27 in [7]. For the same compound, the z-score was 0.679 (inactive) in assay [8], 0.0792 (inactive) in assay [9] and -0.922 in [10]. Besides, in [2], the composite z-score worked out at 0.273.

Turning to `Cc1ccccc1C(O)C1C=CC2C(=O)N(c3ccccc3)C(=O)C2N1Nc1ccc(C#N)cc1` (stereo not given), the z-score is 0.307 (inactive) in [1]; 26 (active) in assay [3]; 14.9 (active) in [4]; 3.53 (inactive) in assay [5]; 1.81 (inactive) in [6]; -0.762 in [7]. In addition, the results for the z-score in assay [8], in assay [9] and in assay [10] were -0.865 (inactive), -4.92 (inactive) and -3.18, respectively. In addition, the composite z-score in assay [2] is 1.1.

As to `C=CCNC(=O)[C@@H]1[C@H]2C(=O)O[C@H](c3ccccc3)[C@H](c3ccccc3)N2[C@H](c2ccc(OCCO)cc2)[C@@]12C(=O)N(C(=O)OCCOC)c1ccc(C#CC3(O)CCCCCC3)cc12`, the z-score is 2.62 (inactive) in [1]; 5.36 (inactive) in assay [3]; 2.14 (inactive) in [4]; 0.539 (inactive) in assay [5]; 0.761 (inactive) in assay [6]; 3.82 in [7]. Further, the z-score in [8] was 1.03 (inactive); in assay [9] it was 0.845 (inactive); in assay [10] it was -1.14. For the same compound, the composite z-score in [2] is 0.372.
